Records with an inconclusive call do not appear. A call without a number means that no potency is given here. Calls of active or inactive are those of the source. The call rests on the fitted dose curve; in most records, active means well fitted inhibition curve with a large enough effect; inconclusive means small, poorly fitted or top-dose-only effect; inactive means no such curve, though single readings can be large or run the other way.
Columns and labels:
[1] = tested on: Zika virus NS2B-NS3 protease (unlinked complex); assay: Primary screen GU Rhodamine qHTS for Zika virus inhibitors: Unlinked NS2B-NS3 protease assay (AID 1347159); settings: Recombinant ZIKV NS2B-NS3 protease, Rhodamine110 substrate fluorescence; series mostly up to 107 µM; further: nearly all actives have a fitted effect of over 60% in size
Summary of the method: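 Compounds, tested up to 114 microM, were incubated for 15 minutes with 25 nM unlinked NS2B-NS3 protease at pH 8.0. Cleavage of 1.5 microM Rhodamine110 substrate was then followed by fluorescence for 15 minutes.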

[2] = tested on: Zika virus NS2B-NS3 protease (linked construct); assay: Primary screen NINDS Rhodamine qHTS for Zika virus inhibitors (AID 1347160); settings: purified NS2B-NS3 protease, Rhodamine110 substrate fluorescence; series mostly up to 57.1 µM; further: nearly all actives have a fitted effect of over 55% in size
Summary of the method: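 Percent inhibition, normalized to uninhibited and enzyme-free controls, is fitted to a 4-parameter Hill equation. Fluorescence change comes from a 15-min cleavage of 1.5 microM bis-peptide Rhodamine110 substrate by 25 nM linked NS2B-NS3 at room temperature.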

Structure (SMILES) | Potency [1] | Potency [2]
CCC(C)C(=O)O[C@H]1CCC=C2C=C[C@H](C)[C@H](CC[C@@H](O)C[C@@H](O)CC(=O)O)[C@H]21 (some centres undefined) | inactive | inactive
Cn1c(=O)cc(N2CCCC(N)C2)n(Cc2cc(F)ccc2C#N)c1=O (centres undefined) | inactive | inactive
N#Cc1ccc2[nH]cc(CCCCN3CCN(c4ccc5oc(C(N)=O)cc5c4)CC3)c2c1 | inactive | inactive
Cn1c(=O)n(-c2ccc(C(C)(C)C#N)cc2)c2c3cc(C#Cc4cccnc4)ccc3ncc21 | inactive | inactive
CC(Oc1ccc2[nH]nc(/C=C/c3cnn(CCO)c3)c2c1)c1c(Cl)cncc1Cl (centres undefined) | inactive | inactive
C[C@@H]([C@@H](O)c1ccc(O)cc1)N1CCC(O)(c2ccccc2)CC1 | inactive | inactive
O=C1CCC(=O)N(O)CCCCCNC(=O)CCC(=O)N(O)CCOCCNC(=O)CCC(=O)N(O)CCCCCN1 | inactive | inactive
NC(=O)C(CCC(F)(F)F)N(Cc1ccc(-c2ncon2)cc1F)S(=O)(=O)c1ccc(Cl)cc1 (centres undefined) | inactive | inactive
CC(O)c1cc(C(=O)N[C@@H](C)Cn2ccc(-c3ccc(C#N)c(Cl)c3)n2)n[nH]1 (some centres undefined) | inactive | inactive
CC(C)S(=O)(=O)NC[C@H](C)c1ccc(NC(=O)c2cc(F)cc(F)c2)cc1 | inactive | inactive
CCCCNc1ncc2c(-c3ccc(CN4CCN(C)CC4)cc3)cn(C3CCC(O)CC3)c2n1 (centres undefined) | inactive | inactive
C[C@H]1C(=O)N2c3ccccc3[C@@]3(O)C[C@@H]4C(=O)N[C@](C)(c5nc6ccccc6c(=O)n54)N1[C@@H]23 | inactive | inactive
